Values without a mark were called inactive. Active and inactive are the calls of the source. Calls follow the shape of the dose curve; as a rule, active = well fitted curve in the direction sought with a large enough effect in the repeat runs; inconclusive = weak or mixed curves; inactive = flat fitted curve, though single readings scatter.
Assay: qHTS assay to test for compound auto fluorescence at 590 nm (red) in HEK293 cell free culture (AID 720683)
Conditions: cell-free medium autofluorescence, Ex540/Em590 red; series mostly up to 91.3 µM; fluorescence, % of fluorescent control: at the top concentration
Source text: U.S. Tox21 Program National Center for Advancing Translational Sciences [NCATS] NIH Chemical Genomics Center [NCGC] U.S. Environmental Protection Agency [EPA] National Institutes of Environmental Health Sciences [NIEHS] National Toxicology Program [NTP] U.S. Food and Drug Administration [FDA] Tox21 Assay Overview: Compound auto fluorescence often interferes with screening of the compound library against various biological targets and signaling pathways. Some of these compounds may have fluorophoric properties. Such properties may interfere with the assay outputs resulting in false positives and/or negatives. To decrease such complications and ensure the compound activities are relevant in terms of biological response, the Tox21 10K compound library was screened for auto fluorescence. From the fluorophores used as reporter signals in our screening assays, the auto fluorescence equivalencies of compounds against three fluorophores have been evaluated: Triamterene, Fluorescein and Rose Bengal sodium for blue, green and red fluorescence, respectively. The fluorescence intensities were measured using Excitation/Emission wavelengths at 405/460nm, 485/535nm and 540/590nm for blue, green and red labels, respectively. This assay includes the red fluorescence data.
Tox21 Assay Protocol Summary: 5 uL of culture medium (DMEM containing 10% FBS) per well was dispensed into black wall/clear bottom 1536-well plates using a Multidrop Combi Dispenser (ThermoFisher Scientific, Waltham, MA). After 23 nL compound or DMSO vehicle was transferred into assay plate by a pintool work station (Kalypsys, San Diego, CA), fluorescence intensities in the assay plates were measured by an Envision (PerkinElmer, Shelton, CT) plate reader using three labels for measuring blue, green and red fluorescence at […] 460, 535 and 590nm respectively.
% is scaled to controls: 0 for no effect and ±100 for the full control effect.

Row | Structure (SMILES) | fluorescence, % of fluorescent control | outcome
1 | CCCCCCCCCCCCCCC(=O)NC(CO)CCCCCCCCCCCCCC (stereo not given) | -0.132% | 
2 | CNCCS(=O)(=O)O | -0.0083% | 
3 | CC(=O)C(C)O (stereo not given) | 0.227% | 
4 | CCOC(CN1CCN(CC(C)C(=O)c2ccccc2)CC1)c1ccccc1 (stereo not given) | -0.327% [at 46 µM] | 
5 | O=C[O][Al]([O]C=O)[O]C=O | 0.0494% | 
6 | CC(=O)CCC1=C(C)CCCC1(C)C | 0.0475% | 
7 | CCCC(CC)c1ccccc1 (stereo not given) | 0.124% | 
8 | C=CCCCCCCCC | -0.0593% | 
9 | Fc1ccccc1 | -0.189% | 
10 | O=C(Cl)c1ccccc1[N+](=O)[O-] | -0.374% [at 95.7 µM] | 
11 | C#CCN[C@@H]1CCc2ccccc21 | -0.734% [at 46 µM] | 
12 | CC1=C(C(=O)O)N2C(=O)[C@@H](NC(=O)[C@H](N)c3ccccc3)[C@H]2SC1 | -0.146% [at 46 µM] | 
13 | C=CCSSCCC | -0.281% | 
14 | COC(=O)/C=C\C(=O)O | 0.023% | 
15 | CN(C)CC/C=C1/c2ccccc2COc2ccc(CC(=O)O)cc21 | 0.0132% [at 46 µM] | 
16 | NCCOCCN | 0.0164% | 
17 | CO[Si](CCCn1c(=O)n(CCC[Si](OC)(OC)OC)c(=O)n(CCC[Si](OC)(OC)OC)c1=O)(OC)OC | -0.114% | 
18 | CCCC(=O)OCCC(C)CCC=C(C)C (stereo not given) | 0.0063% | 
19 | CC(=O)c1cc(C)oc1C | 0.0002% [at 95.7 µM] | 
20 | Cc1ccccc1C(N)=O | 0.0577% | 

Row | Structure (SMILES) | fluorescence, % of fluorescent control | outcome
21 | CCCCOC(=O)C(C)O (stereo not given) | 0.0023% | 
22 | CCO[Si](CC)(OCC)OCC | -0.127% | 
23 | COc1ccc2c(c1)c1c3n2CCN(C)C3=NCC1 | -0.467% [at 46 µM] | 
24 | N[C@@H](Cc1ccc(O)cc1)C(=O)O | 0.175% [at 46 µM] | 
25 | NCC1(Cc2noc(=O)[nH]2)CCCCC1 | 0.0213% | 
26 | CC(C)Cn1cnc2c1c(=O)n(C)c(=O)n2C | 0.325% [at 46 µM] | 
27 | O=S(=O)(O)c1ccc2c(N=Nc3ccc(S(=O)(=O)O)c4ccccc34)c(O)c(S(=O)(=O)O)cc2c1 |  | inactive
28 | Cc1c(NC(=O)c2cccnc2)c(=O)n(-c2ccccc2)n1C | -0.0161% [at 18.6 µM] | 
29 | ONc1ccccc1 | 0.18% [at 95.7 µM] | 
30 | O=C=NCC1CCCC(CN=C=O)C1 (stereo not given) | -0.188% | 
31 | CCC(C)OC(C)CC (stereo not given) | 0.117% [at 95.7 µM] | 
32 | CC(=O)Nc1ccc(OC(=O)c2ccccc2OC(C)=O)cc1 | -0.283% [at 46 µM] | 
33 | CC(O)CC(C)O (stereo not given) | 0.0899% | 
34 | CC(C)NCC(O)c1ccc2ccccc2c1 (stereo not given) | 0.0196% [at 46 µM] | 
35 | c1ccc(B(c2ccccc2)c2ccccc2)cc1 | 0.108% | 
36 | CCOCCOCC | -0.297% [at 95.7 µM] | 
37 | CCCCCCCCCCCCCCCCCC#N | -0.164% [at 95.7 µM] | 
38 | CSc1cnccn1 | -0.0461% | 
39 | Cc1c(Cl)cccc1Cl | 0.0251% | 
40 | C=Cc1ccc(C(C)(C)C)cc1 | 0.319% | 

From PubChem BioAssay (Tox21)
